# Test system: Vero E6 infected with SARS-CoV-2
# Test: morphology score (similarity to uninfected cells); higher = more like uninfected cells
# Conditions: 24 h
row,SMILES,morphology score
1,CCn1cc(C(=O)O)c(=O)c2cc(F)c(N3CCNCC3)nc21 [enoxacin] (10 µM),0.124
2,Nc1ccc(S(=O)(=O)c2ccc(N)cc2)cc1 [dapsone] (10 µM),-0.179
3,CCN(CC)C(=O)c1ccc(C2=CC3(CCNCC3)Oc3cccc(O)c32)cc1 (10 µM),0.006
4,CCC(C)SSc1ncc[nH]1 (centres undefined) (10 µM),-0.172
5,Cc1ccc(C(=O)N(CCCN)[C@@H](c2nc3cc(Cl)ccc3c(=O)n2Cc2ccccc2)C(C)C)cc1 [ispinesib] (0.833333 µM),-0.37
6,Cc1c(C(=O)Nc2ccc(N3C[C@@H](C)O[C@@H](C)C3)nc2)cccc1-c1ccc(OC(F)(F)F)cc1 [sonidegib] (10 µM),-0.0039
7,c1cc2c(cc1[C@H]1OC[C@H]3[C@@H]1CO[C@@H]3c1ccc3c(c1)OCO3)OCO2 [sesamin] (10 µM),-0.0737
8,CCc1oc2ccccc2c1C(=O)c1cc(Br)c(O)c(Br)c1 [benzbromarone] (10 µM),0.145
9,COc1cc(OC)c(/C=C2/C(=O)Nc3ccccc32)c(OC)c1 (10 µM),-0.0269
10,CSCC[C@H](NC(=O)[C@H](CC(C)C)NC(=O)[C@@H](Cc1c[nH]c2ccccc12)NC(=O)[C@H](Cc1ccccc1)N(C)C(=O)[C@@H](Cc1c[nH]c2ccccc12)NC(=O)[C@@H](N)CCCNC(=N)N)C(N)=O [antagonist-g] (10 µM),-0.124
11,S=C=Nc1ccc(N=C=S)cc1 [bitoscanate] (10 µM),-0.0255
12,CC[C@H](C)[C@H](N)C1=N[C@H](C(=O)N[C@@H](CC(C)C)C(=O)N[C@H](CCC(=O)O)C(=O)N[C@H](C(=O)N[C@H]2CCCCNC(=O)[C@H](CC(N)=O)NC(=O)[C@@H](CC(=O)O)NC(=O)[C@H](Cc3cnc[nH]3)NC(=O)[C@@H](Cc3ccccc3)NC(=O)[C@H]([C@@H](C)CC)NC(=O)[C@@H](CCCN)NC2=O)[C@@H](C)CC)CS1 [bacitracin] (10 µM),-0.109
13,O=C(NCCCN1CCOCC1)c1ccc(Cl)cc1 [eprobemide] (10 µM),-0.0432
14,O[C@@](Cc1nc(CC2(C(F)(F)F)CC2)c[nH]1)(c1ccc(-n2cccn2)cc1)C(F)(F)F (10 µM),0.03

# Reference: the supplement of paper PMC13380429
